Structures are written as SMILES. Inconclusive results are not listed. Activity calls are given as the source filed them. The call rests on the fitted dose curve; in most records, active means well fitted inhibition curve with a large enough effect; inconclusive means small, poorly fitted or top-dose-only effect; inactive means flat fitted curve, though single readings scatter. Peptide text beside a SMILES is read from it.

In this experiment the test system is CRL-7250. The experiment can be described thus: qHTS assay to identify novel small-molecules to repurpose for Merkel cell carcinoma treatment (AID 1296009). Further: nearly all actives have a fitted effect of over 60% in size. Particulars: MCC and control cell lines, CellTiter-Glo viability, 72 h; at 44.8 µM (top of the series) unless noted. Put shortly: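 CellTiter-Glo luminescence after 72 hr compound exposure at 37 degree celsius gave cell viability. Libraries NPC and MIPE were run as 8- and 11-point dose responses; RLUs normalized to DMSO (negative) and no-cell (cytotoxicity) controls.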
On to `Cn1c(=O)c2[nH]c(Br)nc2n(C)c1=O`, for which the compound was called inactive.

On to `CC(=O)OCC(=O)[C@@]1(O)[C@H](OC(C)=O)C[C@H]2[C@@H]3CCC4=CC(=O)C=C[C@]4(C)[C@@]3(F)[C@@H](O)C[C@@]21C`, for which the result was inactive.

On to `NC(CS)C(=O)O` (configuration not stated), for which the compound was classed as inactive.

As for `Cc1onc(-c2ccccc2)c1-c1ccc(S(N)(=O)=O)cc1`, the compound was called inactive.

On to `COc1cc(O)cc(O)c1`, for which the result was inactive.

Turning to `CC(CN(C)C)C(C)(O)Cc1ccc(Cl)cc1` (configuration not stated), the call was inactive.

As to `CCNC(=O)[C@@H]1CCCN1C(=O)[C@H](CCCN=C(N)N)NC(=O)[C@H](CC(C)C)NC(=O)CNC(=O)[C@H](Cc1ccc(O)cc1)NC(=O)[C@H](CO)NC(=O)[C@H](Cc1c[nH]c2ccccc12)NC(=O)[C@H](Cc1cnc[nH]1)NC(=O)[C@@H]1CCC(=O)N1` (HELM PEPTIDE1{[Glp].H.W.S.Y.G.L.R.P.[CCN[*:1]]}$$$$V2.0), the result was inactive.

Regarding `NC(=O)NC1NC(=O)NC1=O` (configuration not stated), the compound was classed as inactive.

Turning to `CC(=O)NC[C@H]1CN(c2ccc(N3CCOCC3)c(F)c2)C(=O)O1`, the outcome was inactive.

Turning to `Cc1cc(O)c2c(O)c3c(O)cccc3cc2c1`, the result was inactive.

For `CCC[C@@]1(CCc2ccccc2)CC(O)=C([C@H](CC)c2cccc(NS(=O)(=O)c3ccc(C(F)(F)F)cn3)c2)C(=O)O1`, the call was inactive.

Turning to `Nc1ccc(S(=O)(=O)Nc2ccccn2)cc1`, the call was inactive.

Turning to `O=C(CO)[C@@H](O)[C@H](O)[C@@H](O)CO`, the outcome was inactive.

As for `COc1cc(OC)c(C(=O)CCCN2CCCC2)c(OC)c1`, the compound was classed as inactive.

Turning to `CC[N+](C)(CC)CCOC(=O)C1c2ccccc2Oc2ccccc21`, the result was inactive.

For the compound `O=C(O)Cc1ccc(OCCNC[C@H](O)c2ccccc2)cc1`, the outcome was inactive.

For `c1ccc2sc(SN3CCOCC3)nc2c1`, the compound was called inactive.

With `OCc1ccc(Cl)cc1Cl`, the outcome was inactive.

Turning to `COC(=O)[C@@H]1[C@H]2C[C@H]3c4[nH]c5ccccc5c4CCN3C[C@@H]2CC[C@@H]1O`, the compound was called inactive.

As to `O=[N+]([O-])c1cncn1CCN1CCOCC1`, the call was inactive.

Consider `CCCCCCCCCCCCCCCCCC(=O)OCC(O)CO` (configuration not stated), for which the compound was called inactive.

For the compound `CCOc1cc(CC(=O)N[C@@H](CC(C)C)c2ccccc2N2CCCCC2)ccc1C(=O)O`, the call was inactive.

In the case of `CCOc1ncc(F)c(=O)[nH]1`, the outcome was inactive.

`NS(=O)(=O)c1cc2c(cc1Cl)NC(C(Cl)Cl)NS2(=O)=O` (configuration not stated): the compound was classed as inactive.

Regarding `CCC1=C(C)CN(C(=O)NCCc2ccc(S(=O)(=O)NC(=O)NC3CCC(C)CC3)cc2)C1=O` (configuration not stated), the compound was classed as inactive.

Turning to `O=C(NCC1CCCCN1)c1cc(OCC(F)(F)F)ccc1OCC(F)(F)F` (configuration not stated), the compound was called inactive.

Turning to `CC(=O)Nc1ccc(/C=N/NC(N)=S)cc1`, the compound was called inactive.

Consider `CN1N=C(C(N)=O)CCC1=O`, for which the call was inactive.

As to `CCC[C@@H]1C[C@@H](C(=O)N[C@@H]([C@H]2O[C@H](SC)[C@H](O)[C@@H](O)[C@H]2O)[C@@H](C)O)N(C)C1`, the result was inactive.

Regarding `CC(=O)N(CC(O)CO)c1c(I)c(C(=O)NCC(O)CO)c(I)c(C(=O)NCC(O)CO)c1I` (configuration not stated), the compound was called inactive.

`NCCCCCC(=O)O`: the compound was classed as inactive.

Regarding `Cc1ccc2ccc(Cl)cc2n1`, the compound was classed as inactive.

Turning to `O=C1CN(/N=C/c2ccc([N+](=O)[O-])o2)C(=O)N1`, the call was inactive.

As for `CCCCOC(=O)c1ccc(N)cc1`, the compound was classed as inactive.

On to `Nc1ncnc2nc[nH]c12`, for which the compound was called inactive.

On to `N[C@@H](COP(=O)(O)O)C(=O)O`, for which the outcome is “inactive [at 17.4 µM]”.

On to `Cc1cc(C(C#N)c2ccc(Cl)cc2)c(Cl)cc1NC(=O)c1cc(I)cc(I)c1O` (configuration not stated), for which the outcome was inactive.
